Laboratory results taken from PubChem BioAssay (EPA / NIEHS).
Several values for one entry are separate records, joined by “and”; a condition that tells them apart may be missing. Equal values may be shown once. A structure can be active in one record and inactive in another. Activity calls are given as the source filed them. How the source made its calls: active means hit-call score of the fitted dose curve at least 0.9, where 1 is the maximum; inactive means score below 0.9.

Assay: ATG_BRE_CIS: Attagene CIS-FACTORIAL HepG2 Assay for human Bone Morphogenetic Protein (BMP) Response Element (BRE) (AID 2282933)
Settings: HepG2 BMP response element reporter, Attagene transcription factor profiling; actives raise or lower the signal
Experimental: ATG_CIS is a cell-based, multiplexed-readout assay that uses HepG2, a human liver cell line, with measurements taken at 24 hours after chemical dosing in a 24-well plate.ATG_BRE_CIS is one of 52 assay component(s) measured or calculated from the ATG_CIS assay. It is designed to make measurements of mRNA induction, a form of inducible reporter, as detected with fluorescence intensity signals by Reverse transcription polymerase chain reaction (RT-PCR) and Capillary electrophoresis technology.Data from the assay component ATG_BRE_CIS was analyzed into 1 assay endpoint. This assay endpoint, ATG_BRE_CIS, was analyzed with bidirectional fitting relative to DMSO as the negative control and baseline of activity. Using a type of inducible reporter, measures of mRNA for gain or loss-of-signal activity can be used to understand the reporter gene at the transcription factor-level as they relate to the gene SMAD1. Furthermore, this assay endpoint can be referred to as a primary readout, because this assay has produced multiple assay endpoints where this one serves a reporter gene function. To generalize the intended target to other relatable targets, this assay endpoint is annotated to the dna binding intended target family, where the subfamily is Smad protein.
Human liver HepG2 cells are transiently transfected with multiple reporter transcription units (MRTUs) in 6-well plates using FuGene 6 reagent (Roche; 3 ml FuGene/1 mg DNA). The MRTU constructs are regulated by a cis-regulating element (promoter). […] A major difference between the CIS and TRANS system is that in CIS activities of endogenous TFs are measured, whereas the TRANS assay evaluates changes in activities of exogenous, chimeric NR-Gal4 proteins. […] At the end of 24 hour incubation, total RNA was isolated using TriZol reagent (Invitrogen). The isolated RNA is then reverse-transcribed using oligo(dT) primer and Mo-MLV reverse transcriptase (Invitrogen) with DNAse I (Ambion) treatment for 30 min. The one-tenth of the produced cDNA was amplified by PCR using Taq DNA polymerase (Invitrogen) and two reporter sequence-specific primers. The PCR products were fluorescently labeled by primer extension with 6-arboxyfluorescein (6-FAM) 5'-labeled reporter sequence-specific primer (2 min at 95 C, 20 s at 68 C and 10 min at 72 C) and these products were digested with 5U of HpaI (New England Biolabs) for 2h at 37 C. The fragments were purified using Qiaquick PCR columns (Qiagen), analyzed on an ABI 3130xL genetic analyzer (Applied Biosystems) with peak positions identified by using a set of X-rhodamine (ROX)-labeled MapMarker1000 molecular weight standards (BioVentures). The raw capillary electrophoresis data was processed using Attagraph software (Attagene).

With `O=CC(F)(F)C(F)(F)C(F)(F)F` as the compound, how does the outcome read?
The outcome was “inactive”.

With `CCCCCCCCCCCC(=O)NCCCN(C)C` as the compound, how does the AC50 read?
Its AC50 is 17.6 µM (active).

With `Oc1cccc2c(O)cccc12` as the compound, how does the outcome read?
Its outcome is “inactive”.

For `OCC(F)(F)C(F)(F)C(F)(F)C(F)(F)C(F)(F)C(F)(F)C(F)(F)C(F)(F)C(F)(F)C(F)(F)C(F)(F)F`, which outcome is on record?
Its outcome is “inactive”.

For `Cc1cc(=O)oc2cc(O)ccc12`, which outcome is on record?
Its outcome is “inactive”.

For `CCCCCCCCCCCCCC[n+]1ccccc1`, which AC50 is on record?
The AC50 was 1.22 µM (active).

For `CC(C)(C)c1ccc(O)c(O)c1`, which AC50 is on record?
The AC50 was 47.3 µM (active).

And the outcome?
Its outcome is “inactive”.

For `Oc1ccc(Cc2ccccc2O)cc1`, which outcome is on record?
The outcome was “inactive”.

Which outcome does the source give for `C=CC(C)(CCC=C(C)C)OC(C)=O` (stereo unspecified) here?
The outcome was “inactive”.

With `CCCCCCCC(OC)OC` as the compound, how does the outcome read?
Its outcome is “inactive”.

With `O=C(c1cc(O)c(O)c(O)c1)c1ccc(O)c(O)c1O` as the compound, how does the AC50 read?
Its AC50 is 4.01 µM (active).

Which outcome does the source give for `O=P(O)(O)CCC(F)(F)C(F)(F)C(F)(F)C(F)(F)C(F)(F)C(F)(F)C(F)(F)C(F)(F)F` here?
Its outcome is “inactive”.

For `CCOC(C)=O`, which outcome is on record?
The outcome was “inactive”.

Which outcome does the source give for `c1ccc2c(c1)CCC2` here?
The outcome was “inactive”.

With `Cc1cccc2c1ccc1ccccc12` as the compound, how does the outcome read?
The outcome was “inactive”.

With `Nc1ccn([C@@H]2O[C@H](CO)[C@@H](O)C2O)c(=O)n1` (stereo partly specified) as the compound, how does the outcome read?
The outcome was “inactive”.

For `CN(C)CCOC(c1ccccc1)c1ccccc1`, which outcome is on record?
Its outcome is “inactive”.

With `CC=O` as the compound, how does the outcome read?
The outcome was “inactive”.

Which outcome does the source give for `O=C1c2ccc(O)c(O)c2C(=O)c2c(O)ccc(O)c21` here?
The outcome was “inactive”.

With `O=C1NS(=O)(=O)c2ccccc21` as the compound, how does the outcome read?
The outcome was “inactive”.

With `NCCN` as the compound, how does the outcome read?
Its outcome is “inactive”.

With `O=C1c2ccccc2C(=O)c2c(O)c(O)cc(O)c21` as the compound, how does the outcome read?
The outcome was “inactive”.

With `CC(C)(C)C1CCCCC1O` (stereo unspecified) as the compound, how does the outcome read?
The outcome was “inactive”.

With `CC1CCC(CO)CC1` (stereo unspecified) as the compound, how does the outcome read?
The outcome was “inactive”.

For `CCc1cccc(CC)c1N(COC)C(=O)CS(=O)(=O)O`, which outcome is on record?
The outcome was “inactive”.

With `COCC1CCC(CO)CC1` (stereo unspecified) as the compound, how does the outcome read?
Its outcome is “inactive”.

For `C[C@]12CC[C@@H]3c4ccc(O)cc4CC[C@H]3[C@@H]1C[C@@H](O)[C@@H]2O`, which outcome is on record?
Its outcome is “inactive”.

For `C=CC(=O)OCCC(F)(F)C(F)(F)C(F)(F)C(F)(F)C(F)(F)C(F)(F)C(F)(F)C(F)(F)F`, which outcome is on record?
The outcome was “inactive”.

For `c1cc[nH]c1`, which outcome is on record?
Its outcome is “inactive”.

With `C=CC(=O)OCC(CO)(COCC(COC(=O)C=C)(COC(=O)C=C)COC(=O)C=C)COC(=O)C=C` as the compound, how does the outcome read?
The outcome was “inactive”.

With `CCCCCCCCC1CCC(=O)O1` (stereo unspecified) as the compound, how does the outcome read?
Its outcome is “inactive”.

For `CCCCCCCCCCCCCCCCCC[N+](C)(C)Cc1ccccc1`, which AC50 is on record?
Its AC50 is 4.38 µM (active).

For `CC(=O)CC(C)C`, which outcome is on record?
Its outcome is “inactive”.

With `CCCCCCCCCCCCCCC` as the compound, how does the outcome read?
The outcome was “inactive”.

For `CCCCCC(C)OC(=O)COc1ccc(Cl)c2cccnc12` (stereo unspecified), which outcome is on record?
The outcome was “inactive”.

With `O=C(Nc1ccc(Cl)c(Cl)c1)c1cc(Cl)cc(Cl)c1O` as the compound, how does the AC50 read?
The AC50 was 0.695 µM (active).

Which outcome does the source give for `CC(C)(C)c1ccc(CCC=O)cc1` here?
The outcome was “inactive”.

Which outcome does the source give for `O=C(CC(=O)C(F)(F)C(F)(F)C(F)(F)F)c1cccs1` here?
Its outcome is “inactive”.

With `NC(=NCCCCCCN=C(N)/N=C(\N)Nc1ccc(Cl)cc1)/N=C(\N)Nc1ccc(Cl)cc1` as the compound, how does the outcome read?
Its outcome is “inactive”.

And the AC50?
The AC50 was 3.85 µM (active) and 3.17 µM (active).
